The panel holds about 79,000 compounds, 15% with a hit somewhere; the sample as a whole holds those more often. Values without a mark were called inactive. Calls of active or inactive are those of the source. Cut-off read from the data, not from the text of the source: active = growth inhibition above about 70%; inactive = the rest.
What was measured:
[1] = NCI Yeast Anticancer Drug Screen. Data for the rad50 strain (AID 155);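 note: 0% = growth of vehicle-only cultures of the same strain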; details: S. cerevisiae rad50 strain growth inhibition, active compounds read high
Procedure, shortened: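 Growth of the mutant yeast was measured after compound exposure and referenced to vehicle-treated cultures.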

[2] = NCI Yeast Anticancer Drug Screen. Data for the mec2-1 strain (AID 157); details: S. cerevisiae mec2-1 strain, active compounds read high
Procedure, shortened: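 mec2-1 yeast strain, carrying an alteration in DNA damage repair or cell cycle control, was exposed to compounds; growth inhibition was measured relative to vehicle-treated controls.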

[3] = NCI Yeast Anticancer Drug Screen. Data for the sgs1 mgt1 strain (AID 161);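 note: 0% = growth of cultures given vehicle only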; details: S. cerevisiae sgs1 mgt1 strain, active compounds read high
Procedure, shortened: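 This yeast growth screen uses a strain with defined DNA-repair lesions; compound-treated growth is compared with vehicle-treated growth.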

[4] = NCI Yeast Anticancer Drug Screen. Data for the cln2 rad14 strain (AID 165);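 note: 0% = growth equal to vehicle treated cultures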; details: S. cerevisiae cln2 rad14 strain, active compounds read high
Procedure, shortened: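 Yeast carrying cln2 and rad14 alterations (cell cycle control and DNA damage repair) were exposed to compounds. Growth inhibition was measured against vehicle-treated controls.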

[5] = NCI Yeast Anticancer Drug Screen. Data for the bub3 strain (AID 167); details: S. cerevisiae bub3 mutant strain, active compounds read high
Procedure, shortened: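 Whole-cell yeast assay. The mutant strain was incubated with compounds, and growth inhibition was determined by comparison with vehicle-treated cells.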

[6] = NCI Yeast Anticancer Drug Screen. Data for the mlh1 rad18 strain (AID 175); details: S. cerevisiae mlh1 rad18 strain growth inhibition, active compounds read high
Procedure, shortened: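 Growth inhibition of the yeast strain was measured after compound exposure and expressed relative to vehicle-treated controls. The strain carries defined defects in DNA damage repair.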

[7] = at 5.0 µM (retest, dose inferred, filed as 0.5)
[8] = at 50.0 µM (retest, dose inferred, filed as 5.0)

| SMILES | growth inhibition [1, 7] | growth inhibition [1, 8] | growth inhibition ([1]; at 50.0 µM) | growth inhibition [2, 7] | growth inhibition [2, 8] | growth inhibition ([2]; at 50.0 µM) | growth inhibition [3, 7] | growth inhibition [3, 8] | growth inhibition ([3]; at 50.0 µM) | growth inhibition [4, 7] | growth inhibition [4, 8] | growth inhibition ([4]; at 50.0 µM) | growth inhibition [5, 7] | growth inhibition [5, 8] | growth inhibition ([5]; at 50.0 µM) | growth inhibition [6, 7] | growth inhibition [6, 8] | growth inhibition ([6]; at 50.0 µM) |
| --- | --- | --- | --- | --- | --- | --- | --- | --- | --- | --- | --- | --- | --- | --- | --- | --- | --- | --- |
| O=C1Nc2ccccc2/C1=C/c1ccc(Cl)c(Cl)c1 | -1% | 71% (active) | 78.3% (active) | -8% | 89% (active) | 80.3% (active) | -4% | 73% (active) | 65.5% | 20% | 94% (active) | 74.1% (active) | -10% | 94% (active) | 74.7% (active) |  |  |  |
| COC(=O)c1ccc(/C=C/C2=CC(=O)C=CC2=O)cc1 | 30% | 44% | 29.6% | 27% | 41% | 36.5% | 27% | 57% | 78.2% (active) | 18% | 28% | 58.9% | 37% | 57% | 75.3% (active) | 29% | 57% | 84.1% (active) |
| O=C(O)Cc1nc2ccccc2[nH]1 | 1% | 95% (active) | 25.9% | 9% | 70% (active) | 51.2% | 14% | 99% (active) | 2.85% | 0% | 34% | 14.8% | 1% | 98% (active) | -3.2% |  |  |  |
| COc1ccc(C(=O)Cc2nc3nnc(NC(=O)Nc4ccc(Cl)cc4)n3nc2CC(=O)c2ccc(OC)cc2)cc1 | 2% | 96% (active) | 93.1% (active) | 7% | 98% (active) | 94.9% (active) | 1% | 98% (active) | 94.8% (active) | -1% | 97% (active) | 93.5% (active) | 7% | 98% (active) | 96.2% (active) | 4% | 97% (active) | 95.1% (active) |
| COc1ccccc1/C=C\C(=O)c1ccccc1 | 2% | 89% (active) | 98.7% (active) | 1% | 98% (active) | 99.4% (active) | 2% | 95% (active) | 99.2% (active) | -4% | 57% | 89.8% (active) | 5% | 98% (active) | 98.8% (active) |  |  |  |
| COc1ccc(/C=C/c2c[n+]([O-])ccc2[N+](=O)[O-])cc1 | 14% | 95% (active) | 77% (active) | 18% | 97% (active) | 72.2% (active) | 37% | 96% (active) | 63.9% | 12% | 95% (active) | 38.4% | 9% | 97% (active) | 9.35% |  |  |  |
| COc1ccc2nc3cc(Cl)ccc3c(Nc3ccc(O)c(CNCCO)c3)c2c1 | -27% | 63% | 88.9% (active) | -1% | -6% | 31.9% | -5% | 44% | 81% (active) | -2% | -11% | 17.2% | 0% | -4% | -7.15% |  |  |  |
| COC(=O)c1ncc(Cl)cc1Cl | 3% | -4% | 59.9% | 0% | -7% | 39.8% | 0% | -7% | 58.8% | 7% | -7% | 22.1% | 1% | -19% | 38.4% | 0% | -1% | 46.4% |
| Nc1ccc(Sc2c3ccccc3nc3ccccc23)cc1 | 19% | 59% | 80.8% (active) | 16% | 34% | 63.3% | 22% | 98% (active) | 87.2% (active) | 19% | 96% (active) | 71.8% (active) | 24% | 98% (active) | 85% (active) | 18% | 48% | 60.1% |
| CCN(CC)CCOc1ccc(/C(C#N)=C/c2ccc(C(F)(F)F)cc2)cc1 | 36% | 96% (active) | 75.5% (active) | 34% | 99% (active) | 48.6% | 65% | 98% (active) | 90.5% (active) | 48% | 90% (active) | 69.3% | 54% | 98% (active) | 54.1% | 38% | 99% (active) | 90.8% (active) |
| C/C(Cl)=N\OC(=O)Nc1ccc(C)cc1 | 4% | 99% (active) | 55.6% | -2% | 99% (active) | 79.5% (active) | -26% | 91% (active) | 74.5% (active) | 4% | 86% (active) | 53.6% | 11% | 98% (active) | 74% (active) | -3% | 96% (active) | 60.4% |
| N#CC1C(=O)SC2c3ccccc3C(=O)c3ccccc3C12 (stereo unspecified) | -3% | 51% | 63.8% | -28% | -4% | 0.05% | -6% | 5% | 38% | 6% | 36% | 42.6% | -8% | 27% | 32.8% | -8% | 58% | 69.8% |
| CCCCCCCCC(C)c1ccccc1O (stereo unspecified) | -150% | 96% (active) | 99.7% (active) | -53% | 98% (active) | 99.7% (active) | -68% | 96% (active) | 99.4% (active) | -62% | 97% (active) | 99.4% (active) | -56% | 96% (active) | 99.5% (active) |  |  |  |
| O=C1C=CC2=Nc3ccccc3CCC2=C1 | -151% | 95% (active) | 90% (active) | -57% | 95% (active) | 99% (active) | -63% | 95% (active) | 87.7% (active) | -52% | 86% (active) | 88.9% (active) | -67% | 97% (active) | 98.8% (active) | -115% | 97% (active) | 95.1% (active) |
| CCCCCCCCCCCCCC(=O)OCC[N+](C)(C)C | 26% | 98% (active) | 90.2% (active) | 27% | 99% (active) | 92.5% (active) | 41% | 99% (active) | 92.9% (active) | 32% | 98% (active) | 88.8% (active) | 40% | 99% (active) | 91.5% (active) |  |  |  |
| CN(C)CCOc1ccc2c(c1)C(=O)/C(=C\c1ncc([N+](=O)[O-])n1C)C2 | 31% | 73% (active) | 54.1% | 21% | 89% (active) | 80.3% (active) | 21% | 67% | 77.4% (active) | 22% | 46% | 59% | 21% | 95% (active) | 34.8% | 50% | 78% (active) | 80.8% (active) |
| O=C(Nc1ccc(F)c([N+](=O)[O-])c1)NC(Cc1ccccc1)c1ccccc1 (stereo unspecified) | -11% | 86% (active) | 91.6% (active) | -2% | 93% (active) | 94.2% (active) | 12% | 92% (active) | 94.2% (active) | 2% | 92% (active) | 88.9% (active) | -4% | 92% (active) | 81.8% (active) | 26% | 91% (active) | 93.1% (active) |
| c1ccc(N=C2c3ccsc3C(=Nc3ccccc3)c3ccsc32)cc1 | 25% | 98% (active) | 80% (active) | 22% | 98% (active) | 75.5% (active) | 21% | 93% (active) | 81.7% (active) | 5% | 53% | 84.5% (active) | 51% | 97% (active) | 81.6% (active) | 29% | 97% (active) | 85.6% (active) |
| COc1cc(/C=C(/C)C[N+](=O)[O-])ccc1O | 54% | 99% (active) | 99.5% (active) | 23% | 99% (active) | 99.8% (active) | 15% | 93% (active) | 99.8% (active) | 13% | 99% (active) | 98.8% (active) | 36% | 99% (active) | 98.8% (active) |  |  |  |
| O=C1Nc2ccccc2NC(=O)C(=C(c2ccccc2)c2ccccc2)C1=C(c1ccccc1)c1ccccc1 | 95% (active) | 96% (active) | 46.9% | 94% (active) | 97% (active) | 97.8% (active) | 96% (active) | 98% (active) | 53.1% | 92% (active) | 96% (active) | 97.5% (active) | 95% (active) | 97% (active) | 98% (active) | 96% (active) | 96% (active) | 43.9% |

Source: PubChem BioAssay (NCI)
